The campaign covered roughly 63,000 compounds. About 30 (0.05%) were called active. How the calls were made is not given here. Only a sample is shown.
target: G protein-activated inward rectifier potassium channel 2 (Homo sapiens) (UniProt P48051); assay: opens human GIRK2 potassium channels (AID 1259325); details: HEK293-GIRK2 thallium flux, Thallos fluorescence, MPD
Sequence (P48051 whole entry, looked up): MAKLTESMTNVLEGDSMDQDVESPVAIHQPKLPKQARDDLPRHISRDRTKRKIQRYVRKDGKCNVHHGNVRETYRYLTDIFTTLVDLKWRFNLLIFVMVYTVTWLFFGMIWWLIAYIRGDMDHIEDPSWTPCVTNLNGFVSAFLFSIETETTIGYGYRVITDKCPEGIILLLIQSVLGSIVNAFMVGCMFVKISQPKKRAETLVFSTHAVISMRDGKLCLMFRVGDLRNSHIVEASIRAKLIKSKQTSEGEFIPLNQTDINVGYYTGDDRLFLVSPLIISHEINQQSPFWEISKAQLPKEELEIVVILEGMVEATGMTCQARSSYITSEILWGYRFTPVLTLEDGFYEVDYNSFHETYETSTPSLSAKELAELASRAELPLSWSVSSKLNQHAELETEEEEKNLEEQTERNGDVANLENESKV

outcome, inactive:
Cc1cc(NC(=O)c2ccc([N+](=O)[O-])o2)n(-c2nc3c(F)cccc3s2)n1
O=C(Cc1csc(Nc2ccc(OC(F)(F)F)cc2)n1)NCc1ccncc1
COC(=O)c1ccccc1NS(=O)(=O)c1ccc(N2C(=O)CCC2=O)cc1
Cc1cc(C(=O)Nc2nc3c(C)ccc(Cl)c3s2)on1
COc1ccc(CC(=O)NC2CC(O)C(CO)C2)cc1OC (stereo not drawn)
Cc1cc(C)c(C)c(S(=O)(=O)N2CCC(S(C)(=O)=O)C2)c1C (stereo not drawn)
O=C(OC1CN(c2nc3c(Cl)cccc3s2)C1)c1ccc(=O)[nH]n1
O=C(c1ccc(OC(F)(F)F)cc1)N1CCC(CSC2=NCCS2)CC1
COc1ccc(-c2csc(Cc3nc(-c4ccc(C(F)(F)F)cc4)no3)n2)cc1OC
COc1cc(C2c3c(oc4ccc(C)cc4c3=O)C(=O)N2CCO)cc(OC)c1OC (stereo not drawn)
Cc1oc2cc(OC(=O)N3CCOCC3)ccc2c(=O)c1-c1ccc(Br)cc1
O=C(CSc1nc2ccccc2o1)N1CCN(c2cc(N3CCCCC3)ncn2)CC1
O=C(Nn1cnc2c(cnn2-c2ccccc2)c1=O)c1ccc(Cl)cc1Cl
O=C1/C(=C/c2cc(Br)cc3c2OCOC3)Oc2cc(OC(=O)N3CCOCC3)ccc21
Cc1ccc(Nc2c(C(=O)N3CCOCC3)cnc3ccccc23)cc1C
COc1ccc(NC(=O)CCc2csc(NC(=O)c3ccc[nH]c3=O)n2)cc1Cl
COCCCn1c(C(=O)Nc2cccc(C)c2C)cc2c(=O)n(C)c(=O)n(C)c21
COc1ccc(C2C(C(=O)Nc3ccccc3)=C(C)Nc3nc(C)nn32)cc1OC (stereo not drawn)
COc1ccccc1OCC#CCNC(=O)CSc1nc2ccccc2s1
CCOc1ccccc1C(=O)Nc1ccc(C)c(N2CCCC2=O)c1
COC(=O)c1ccc(S(=O)(=O)NCCC(O)c2cc(C)oc2C)cc1 (stereo not drawn)
Cc1nnsc1C(=O)NCC1CCN(C(=O)c2ccoc2)CC1
CCC1CCCCN1C(=O)c1cnc2nc(C)ccc2c1Nc1ccc(S(C)(=O)=O)cc1 (stereo not drawn)
COc1ccc(NC(=O)c2cn(Cc3ccc(NC(=O)c4ccccc4F)cc3)cn2)cc1
CS(=O)(=O)N1CCc2nc(NC(=O)/C=C/c3ccccc3Cl)sc2C1
C=C1C(=O)O[C@H](CCCCCCCC)C1C(=O)O (stereo partly drawn)
COc1cc(CN2CC(c3nc4ccc(C)cc4[nH]3)C2)cc(OC)c1
COc1ccc(C(O)=C2C(=O)C(=O)N(c3cc(C)on3)C2c2ccc(C)cc2)cc1OC (stereo not drawn)
COc1cc(OC)cc(C(=O)Nc2ccc(Cl)c3ncsc23)c1
Cc1ccc(=O)n(CC(=O)N2CCC(Cc3ccccc3)CC2)n1
O=S(=O)(c1cccc(Cl)c1Cl)N1CCN(c2ccc(-c3ccccc3)nn2)CC1
O=C(C1CCN(c2ccc(-c3ccccc3)nn2)CC1)N1CCN(Cc2ccccc2)CC1
COc1ccc(N2CCN(CCCn3c(C)cn4c5c(=O)[nH]c(=O)n(C)c5nc34)CC2)cc1
O=C(O)CCC/C=C\C[C@@H]1[C@@H](/C=C/C(=O)COc2cccc(C(F)(F)F)c2)[C@H](O)C[C@@H]1O
O=C(c1cc(-c2ccco2)[nH]n1)N1CC(c2nc(-c3ccc[nH]c3=O)no2)C1
COc1ccc(OCc2noc(CNC(=O)/C=C/c3cccs3)n2)cc1
COc1ccc(OCc2noc(CNC(=O)c3ccc4nsnc4c3)n2)cc1
CC1CCC(NC(=O)C2CCN(c3nc4c(-c5ccccc5F)csc4c(=O)[nH]3)CC2)CC1 (stereo not drawn)
Cc1ccc(C)c(NC(=O)CSc2ncnc3nc(N4CCc5ccccc5C4)sc23)c1
O=C1NC(=NCCc2cccc(F)c2)S/C1=C\c1ccc2ncccc2c1
O=C(NCCC(O)c1cccc2ccccc12)Nc1ccccc1 (stereo not drawn)
O=C(Cc1ccccc1Cl)N1CCCC(c2nnc(-c3ccccc3F)s2)C1 (stereo not drawn)
CC(=O)Nc1nc2c(s1)CN(CC(=O)Nc1ccc(OC(F)(F)F)cc1)CC2
CCOCCn1c(-n2nc(C)cc2C)nc2c1c(=O)n(Cc1ccccc1F)c(=O)n2C
CCOC(=O)C1CCc2sc(NC(=O)CCc3c(C)nn(C)c3C)nc21 (stereo not drawn)
O=S(=O)(/C=C/c1ccccc1)NCc1ccc(C(O)c2cccs2)s1 (stereo not drawn)
COC(=O)c1ccccc1NC(=O)Cn1nc2nc(N3CCCC(C)C3)ccn2c1=O (stereo not drawn)
Cc1cccc(Cn2c(N3CCC(C(N)=O)CC3)nc3c2c(=O)[nH]c(=O)n3C)c1
CCCn1c(=O)c2cc(Cl)ccc2n2c(SCC(=O)Nc3ccc4c(c3)OCO4)nnc12
O=C(NCc1ccc2c(c1)OCO2)C1CCN(c2ncnc3c2sc2ncccc23)CC1
COc1ccc2c(=O)c3c(oc2c1)C(=O)N(CCCN(C)C)C3c1ccccc1 (stereo not drawn)
CC(=O)Nc1cccc(C#Cc2cncnc2Nc2ccc(OCc3cccc(F)c3)c(Cl)c2)n1
O=S(=O)(Cc1nc(-c2ccc(OCc3ccccc3)cc2)no1)c1ccccc1
O=C(NC1CCN(C(=O)c2cn(-c3ccc(Cl)cc3)nn2)CC1)C1CCCC1
COc1cccc(CSc2nc(C)c(CC(=O)Nc3cccc(Cl)c3C)c(=O)[nH]2)c1
COc1cc(-c2nc(CSc3nc4ccccc4c(=O)n3C)c(C)o2)cc(OC)c1OC
Cc1cn2c3c(=O)n(Cc4ccc(Br)cc4)c(=O)n(C)c3nc2n1CCCO
COc1ccc(S(=O)(=O)Nc2cccc(N3CCCCC3=O)c2)cc1
C#CCn1c(COc2ccccc2OC)nc2ccccc21
O=C(CCSc1ccccc1)NCCCn1ncccc1=O
CC(O)C(O)(C(=O)OCc1ccccc1NC(=O)CCC(=O)O)C(C)O (stereo not drawn)
O=C(Nc1cnoc1)c1ccc(OC(F)(F)F)cc1
Cc1nc(-c2noc(-c3cccnc3)n2)cn1CC(=O)N1CCc2ccccc21
O=C(Nc1cccc(F)c1)c1sccc1S(=O)(=O)N1CCN(c2ccccc2)CC1
Cc1nc(-c2ccc(N3CCN(C(=O)NCc4ccc(F)cc4)CC3)nc2)no1
O=C(Cc1ccc(F)cc1)N1CC(c2nc(-c3cccnc3)no2)C1
CCc1cc(=O)n(CCNC(=O)COc2ccc(F)cc2F)cn1
COc1ccc(S(=O)(=O)Nc2ccc3c(c2)N(C(=O)c2ccccc2)CCC3)cc1F
NC(=O)c1ccccc1OCC#CCNC(=O)c1ccc(=O)[nH]c1
COC(=O)c1ccc2c(=O)n(-c3cc(OC)cc(OC)c3)c(N3CCSCC3)nc2c1
Cc1cc(C(=O)Nc2nc(C(=O)N3CCN(c4cc(Cl)ccc4C)CC3)co2)no1
Cc1nc(-c2cccc(NC(=O)c3coc(NC(=O)c4cnccn4)n3)c2)cs1
COc1ccc(NC(=O)Cn2c(=O)nc(N3CCC(C)CC3)c3ccccc32)cc1Cl
CC(C)c1nnc(C2CCN(Cc3cccnc3)CC2)o1
CN1CCC(n2cnc(-c3ccc(F)cc3)c2-c2ccnc(N)n2)CC1
Cc1ccccc1N1CCN(c2nccn3c(=O)n(CC(=O)Nc4ccc(Cl)cc4)nc23)CC1
Cn1c(=O)c2c(nc(SCCO)n2Cc2ccccc2)n(C)c1=O
O=C(CSc1nnc(Cn2ccc(=O)[nH]c2=O)o1)N1CCC(Cc2ccccc2)CC1
COc1ccc(-c2cc3nn(CC(=O)NCc4ccccc4Cl)c(=O)n3c(C)n2)cc1
COc1cccc(NC(=O)c2cn(CC(O)c3ccccc3)nn2)c1 (stereo not drawn)
CN(C)CCn1c2c(c(=S)[nH]c1=O)CCC2
CCOC(=O)CCC(=O)N1CCN(Cc2csc(-c3ccccc3)n2)CC1
Cc1cc(N2CCN(C(=O)NC3CCCC3)CC2)ncn1
COc1ccc(C)cc1N1CCn2c1nc1c2c(=O)n(Cc2cccc(C)c2)c(=O)n1C
Nc1nc(Nc2ccc(F)c(F)c2)ncc1[N+](=O)[O-]
O=C(NCc1cccs1)N1C2CCC1COC2
CN1CCC(CNC(=O)c2cc(Br)ccc2Cl)CC1
COc1ccccc1C(=O)NCCN1CCN(c2ccccc2OC)CC1
CCNC(=O)c1cn(-c2ccc(SCC(=O)Nc3ccc(C)cc3)nn2)cn1
Cn1cnnc1SCCNC(=O)CNC(=O)c1ccc(=O)[nH]c1
CC(C)c1ccccc1NC(=O)Cc1cc(=O)[nH]c(SCc2ccc(F)cc2)n1
O=C(NCc1ccccc1)Nc1nnc(-c2ccco2)o1
NC(=O)c1ccccc1OCC#CCNC(=O)C1CCC1
Cc1cc(C(O)CCNC(=O)Nc2ccccc2)c(C)o1 (stereo not drawn)
C#CCSc1nnc(N2CCN(c3ccccc3OC)CC2)s1
O=C(c1ccncc1)N1CCc2cc(S(=O)(=O)N3CCOCC3)ccc21
COc1ccc(NC(=O)C(=O)NCCC2=CCCCC2)cc1Cl
COc1ccc(-n2c(C)c(C)n3c4c(=O)n(CC(C)C)c(=O)n(C)c4nc23)cc1
CCOc1ccccc1C(=O)Nn1cnc2c(cnn2-c2cccc(Cl)c2)c1=O
CCN(CC)C(=O)Oc1ccc2c(=O)c(-c3ccc(Br)cc3)coc2c1
COc1ccccc1N1CCN(CCNC(=O)c2ccc(F)cc2)CC1
CCOC(=O)c1ccc(NC(=O)c2coc(NC(=O)C3CC3)n2)cc1
CCN(CC)c1ccc(-c2noc(CN3CCN(c4cccc(C)c4)CC3)n2)cn1

Reference: PubChem BioAssay AID1259325 (C. David Weaver Laboratory, Vanderbilt University, 2017)
